Screening results from PubChem BioAssay.
MARV entry inh – inhibitors of Marburg virus binding or cell entry; Potency, µM (titrated, usually from 37.8 µM), for the others: at the highest dose activity change, negative = inhibition, most hits filed as inhibitors; hit rate 1.8% among 300,000; Marburg virus pseudotyped entry inhibition, cell reporter; calls by dose curve; tested in HEK293 cells; also: potency is read from the fitted curve at half-maximal effect; % is scaled to controls: 0 for no effect and ±100 for the full control effect
LASV entry inh – Lassa virus entry inhibition | hit rate 1.2% among 300,000 | Potency, µM (series often up to 37.9 µM), for inactives: at the top dose activity change, negative = inhibition, usual class: inhibitors | Lassa virus pseudotype entry inhibition, cell reporter; calls by dose curve; tested in HEK293 cells; also: potency is read from the fitted curve at half-maximal effect; % is scaled to controls: 0 for no effect and ±100 for the full control effect; nearly all actives have a fitted effect of over 50% in size
Cycloheximide cs – counter-screen hit for Shiga toxin inhibitors, cycloheximide; AID 2314; cell reporter, cycloheximide protein synthesis inhibition counterscreen; hit rate 12% among 300,000; max response, %; in the data active = max response mostly above about 13%, no sharp cut-off; inactive = mostly below about 14%; also: read at 38.3 µM for the half of the compounds with a filed dose; 0% is about no effect
Shiga inhibitor – Shiga toxin inhibition | Vero cells, Shiga toxin protein synthesis inhibition reporter | inhibition, % at 38.7 µM | hit rate 9.2% among 290,000; in the data active = inhibition mostly above about 28%, no sharp cut-off; inactive = mostly below about 43%; also: 0% is about no effect
* = called active by the depositor; ? = inconclusive; / = no result shown; [ ] = remark or other dose. Shown are actives, neighbours in structure and some others; about 12% of the full set was active somewhere.

SMILES	MARV entry inh	LASV entry inh	Cycloheximide cs	Shiga inhibitor
C=CCn1c(NCc2c[nH]c3ccccc23)nc2ccccc21	?	?	17.5*	27.4*
CC(C)(C)c1cc(NC(=O)COC(=O)c2ccc3c(=O)n4c(nc3c2)CCC4)n(-c2ccccc2)n1	-8.7%	-2.0%	16.3*	28.6
COCCCNC(=O)C(=O)NCC(c1ccc2c(c1)OCO2)N1CCOCC1 (stereo unspecified)	/	8.6%[46.1 µM]	/	/
COc1ccc(NC(=O)C/C(C)=N/NC(=O)c2ccco2)c([N+](=O)[O-])c1	8.0%[46.1 µM]	0.8%[46.1 µM]	19.1*	92.5*
Cc1cc(-c2ccccc2)nc2[nH]n(-c3ccccc3)c(=O)c12	-8.3%	11.9%	-4.4	-17.2
Cc1ccsc1/C=N\Nc1cn[nH]c(=O)c1Cl	?	16.9%[46.1 µM]	31.1*	46.5
N/C(=N\OC(=O)c1ccc(Cl)cc1Cl)c1ccccn1	3.66µM*	5.17µM*	-7.5	-20.2
O=C(Nc1nc(-c2ccccn2)cs1)c1ccc(Br)s1	?	?	9.8	-3.8
O=C(Nc1ccncc1)OCc1ccccc1	?	-5.9%	-0.7	/
Clc1ccc(-c2nnc(-c3ccc(Br)o3)o2)c(Cl)c1	?	-26.0%	15.3*	30.1
O=C(NCCc1cnc[nH]1)c1ccc(-c2ccccc2)cc1	/	/	29.9*	55.4*
c1ccc(SCc2nc3ccccc3s2)nc1	?	?	33.2*	81.0*
Cc1ccc(NC(=O)CCCC2CCCCC2)c(O)c1	/	/	34.3*	109.3*
CCc1ccc(NC(=O)N(Cc2c[nH]c3ccccc23)C2CCCCC2)cc1	-27.7%[46.1 µM]	?	/	/
CCCc1nc(-c2cc3ccc(C)cc3[nH]c2=O)no1	-23.9%	16.9%	23.0*	59.4*
Nc1ccc2oc(-c3cccc4ccccc34)nc2c1	?	?	-2.0	-2.4
Cc1nn(-c2ccc(Cl)c(Cl)c2Cl)c(=O)c2ccccc12	0.0%	2.6%	-0.5	19.9
COC(=O)Nc1nnc(-c2ccc(OC)cc2)s1	?	?	29.6*	101.5*
O=C1N=C(N2CCCCC2)S/C1=C\c1ccccc1F	?	-26.4%	22.2*	60.8*
Cc1ccc(CNC(=O)c2cc(=O)c3ccc(C)cc3o2)cc1	/	/	4.4	39.1
CC1SCC(=O)N(CC(=O)Nc2ccc3c(c2)OCO3)C1=O (stereo unspecified)	-1.8%	/	-1.8	25.4
CCc1ccc2[nH]c3nc(SCC(=O)NNC(=O)c4ccc(C(C)(C)C)cc4)nnc3c2c1	4.61µM*	?	-1.5	8.3
CCOc1ccc(NC(=O)CSc2nc3c([nH]c4ccccc43)c(=O)n2-c2cc(C)cc(C)c2)cc1	/	27.8%[46.1 µM]	/	/
O=C(O)CCc1ccc(-c2ccccc2)n1CC(=O)Nc1ccccc1C(F)(F)F	0.6%[46.1 µM]	-1.5%[46.1 µM]	/	/
COc1cc([N+](=O)[O-])ccc1NC(=O)N1CCN(c2cc(-c3noc(C)n3)ccc2C)CC1	/	-16.9%[46.1 µM]	/	/
SMILES	MARV entry inh	LASV entry inh	Cycloheximide cs	Shiga inhibitor
CN1C2CCC1/C(=C/c1ccccn1)C(=O)/C2=C\c1ccccn1	1.26µM*	2.31µM*	-5.9	-8.1
COc1ccc(N2C(=O)C3[C@@H](C2=O)C2(Cl)C(Cl)=C(Cl)C3(Cl)C2(OC)OC)cc1 (stereo partly specified)	-6.2%	5.1%	-0.4	-7.5
O=C(NC1CCCCC1)C(c1cccs1)N(C(=O)c1ccco1)c1ccc2c(c1)OCCO2 (stereo unspecified)	?	?	24.3*	10.3*
Cc1ccc(CNCC(O)(c2ccccc2)c2ccccc2)cc1	/	/	14.7*	22.6
C/C(Cn1nc([N+](=O)[O-])cc1C)=N\NC(=O)c1ccc(O)cc1O	13.8%	2.3%	30.3*	38.8
CC(C)Sc1nc2ccc(Br)cc2[nH]1	?	7.0%[46.1 µM]	36.3*	88.2*
CC(C)(C)OC(=O)N/N=C\C=C\c1ccc2c(c1)OCO2	?	?	28.6*	33.8*
O=C(NC(=S)Nc1ccccc1)c1csnn1	10.4%	-1.4%	22.1*	26.8
CNc1nc(C)c(C(=O)OCC(=O)OC)s1	29.6%	12.0%	28.7	42.1
COc1ccc(-c2nc(CCl)cs2)cc1	/	/	44.5*	53.5*
O=C(CCSc1nnnn1-c1ccccc1)N1CCOCC1	20.5%	?	15.4	36.2*
Cc1cc(NCc2ccncc2)ccc1Br	/	/	13.4	16.2
COC(=O)C/C=C/[C@@H](C)[C@H](NC(=O)OCC(Cl)(Cl)Cl)c1ccc2ccccc2c1	-17.9%[14.2 µM]	/	/	/
COc1cc(CNC(C)C)c(Br)cc1OC1CCCC1	?	-18.2%	-1.5	-12.2
